Assay results as given in PMC7862700, “An all-to-all approach to the identification of sequence-specific readers for epigenetic DNA modifications on cytosine”.

How the values were obtained:
Experiment in all cases: DAPPL (digital affinity profiling via proximity ligation, sequencing); 10 mM Tris-HCl pH 7.5, 50 mM NaCl, 1 mM DTT, 4% glycerol, room temperature, 30 min; GST-TFs on glutathione beads, 16-mer random dsDNA library, 0.1% formaldehyde crosslink after washing; high values mean tight binding
Settings in all cases: protein: recombinant; tags: N-terminal GST; dsDNA, one strand shown
FLI1 = molecular target: T1, FLI1 (Homo sapiens, UniProt Q01543 1-452)
T1 sequence: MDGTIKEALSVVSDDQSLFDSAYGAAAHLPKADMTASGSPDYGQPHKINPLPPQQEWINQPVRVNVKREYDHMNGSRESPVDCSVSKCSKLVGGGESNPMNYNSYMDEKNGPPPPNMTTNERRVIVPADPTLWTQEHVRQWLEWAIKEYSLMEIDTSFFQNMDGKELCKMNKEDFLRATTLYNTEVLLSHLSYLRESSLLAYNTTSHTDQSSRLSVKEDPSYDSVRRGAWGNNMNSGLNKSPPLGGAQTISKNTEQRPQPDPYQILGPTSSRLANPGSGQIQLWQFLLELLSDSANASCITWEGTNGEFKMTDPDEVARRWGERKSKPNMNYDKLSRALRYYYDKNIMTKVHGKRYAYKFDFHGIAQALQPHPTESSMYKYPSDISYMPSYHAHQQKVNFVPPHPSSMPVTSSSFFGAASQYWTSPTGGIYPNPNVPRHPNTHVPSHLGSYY
Procedure, shortened: (§1)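 Human transcription factors were made in yeast as GST fusions, captured on glutathione beads and barcoded with DNA. With a tag-only sample included, the pool was incubated with 200 nmole of a random double-stranded 16-mer DNA library in Tris/NaCl/DTT/glycerol buffer at room temperature for 30 min, then crosslinked with 0.1% formaldehyde after washing, ligated by proximity, amplified and sequenced. For binding signal, each hexamer's read frequency for a factor is divided by its frequency for the tag-only sample.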

ELK1 = molecular target: T2, ELK1 (Homo sapiens, UniProt P19419 1-428)
T2 sequence: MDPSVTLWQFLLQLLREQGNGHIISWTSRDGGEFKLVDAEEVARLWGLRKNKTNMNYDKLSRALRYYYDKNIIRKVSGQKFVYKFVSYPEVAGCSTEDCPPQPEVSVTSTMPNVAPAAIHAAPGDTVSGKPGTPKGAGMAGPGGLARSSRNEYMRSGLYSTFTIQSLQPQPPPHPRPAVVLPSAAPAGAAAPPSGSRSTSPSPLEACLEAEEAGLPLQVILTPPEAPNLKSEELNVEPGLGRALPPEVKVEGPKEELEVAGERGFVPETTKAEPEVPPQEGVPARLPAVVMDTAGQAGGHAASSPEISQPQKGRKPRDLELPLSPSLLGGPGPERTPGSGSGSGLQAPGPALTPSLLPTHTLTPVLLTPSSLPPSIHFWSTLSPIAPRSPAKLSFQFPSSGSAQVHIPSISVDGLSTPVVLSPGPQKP
Procedure, shortened: as §1

GABPA = molecular target: T3, GABPA (Homo sapiens, UniProt Q06546 1-454)
T3 sequence: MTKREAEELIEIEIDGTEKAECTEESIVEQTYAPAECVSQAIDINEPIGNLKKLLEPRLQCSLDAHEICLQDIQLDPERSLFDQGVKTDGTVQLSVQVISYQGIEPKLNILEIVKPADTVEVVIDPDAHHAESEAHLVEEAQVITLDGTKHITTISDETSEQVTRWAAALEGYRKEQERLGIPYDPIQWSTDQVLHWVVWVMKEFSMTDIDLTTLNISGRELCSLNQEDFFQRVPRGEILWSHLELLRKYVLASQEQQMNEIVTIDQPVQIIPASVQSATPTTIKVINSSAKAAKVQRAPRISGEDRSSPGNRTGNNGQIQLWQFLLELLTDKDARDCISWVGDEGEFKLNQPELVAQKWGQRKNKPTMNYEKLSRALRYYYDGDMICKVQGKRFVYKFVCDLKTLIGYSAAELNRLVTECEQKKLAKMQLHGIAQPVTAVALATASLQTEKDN
Procedure, shortened: as §1

ERG = molecular target: T4, ERG (Homo sapiens, UniProt P11308 1-479)
T4 sequence: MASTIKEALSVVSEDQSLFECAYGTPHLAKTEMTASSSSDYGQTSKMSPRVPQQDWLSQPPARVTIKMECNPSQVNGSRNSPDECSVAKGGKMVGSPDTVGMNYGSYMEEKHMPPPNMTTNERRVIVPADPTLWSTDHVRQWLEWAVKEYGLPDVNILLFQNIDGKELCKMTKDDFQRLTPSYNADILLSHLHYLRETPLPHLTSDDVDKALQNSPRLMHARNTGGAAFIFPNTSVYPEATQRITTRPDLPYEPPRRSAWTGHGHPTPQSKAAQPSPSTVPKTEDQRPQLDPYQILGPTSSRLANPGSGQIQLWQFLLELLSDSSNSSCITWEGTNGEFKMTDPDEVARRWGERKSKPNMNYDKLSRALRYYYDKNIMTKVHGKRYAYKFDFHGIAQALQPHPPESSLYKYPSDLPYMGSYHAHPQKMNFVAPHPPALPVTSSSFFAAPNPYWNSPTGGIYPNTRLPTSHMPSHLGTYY
Procedure, shortened: as §1

ELF1 = ELF1 (Homo sapiens, UniProt P32519 1-619)
Procedure, shortened: as §1

EHF = molecular target: T5, EHF (Homo sapiens, UniProt Q9NZC4 1-300)
T5 sequence: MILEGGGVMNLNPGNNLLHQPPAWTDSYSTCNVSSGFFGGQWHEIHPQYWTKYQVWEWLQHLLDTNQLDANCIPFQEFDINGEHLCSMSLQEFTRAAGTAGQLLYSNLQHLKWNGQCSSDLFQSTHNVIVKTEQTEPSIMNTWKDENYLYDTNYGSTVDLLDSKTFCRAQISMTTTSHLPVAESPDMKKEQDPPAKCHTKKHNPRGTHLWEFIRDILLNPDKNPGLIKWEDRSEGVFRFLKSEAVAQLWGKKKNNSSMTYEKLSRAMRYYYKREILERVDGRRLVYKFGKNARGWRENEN
Procedure, shortened: as §1

SPI1 = SPI1 (Homo sapiens, UniProt P17947 1-270)
Procedure, shortened: as §1

ELK3 = molecular target: T6, ELK3 (Homo sapiens, UniProt P41970 1-407)
T6 sequence: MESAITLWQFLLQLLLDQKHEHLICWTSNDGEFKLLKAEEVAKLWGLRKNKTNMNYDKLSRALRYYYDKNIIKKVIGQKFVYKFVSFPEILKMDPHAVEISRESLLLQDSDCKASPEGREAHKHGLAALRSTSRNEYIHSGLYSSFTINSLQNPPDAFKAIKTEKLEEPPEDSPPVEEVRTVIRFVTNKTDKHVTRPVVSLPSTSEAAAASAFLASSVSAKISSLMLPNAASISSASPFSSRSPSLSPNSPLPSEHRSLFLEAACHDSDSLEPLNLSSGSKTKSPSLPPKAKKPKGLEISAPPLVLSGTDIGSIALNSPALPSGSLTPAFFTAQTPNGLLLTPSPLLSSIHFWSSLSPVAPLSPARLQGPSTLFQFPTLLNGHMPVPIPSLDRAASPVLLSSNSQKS
Procedure, shortened: as §1

FEV = molecular target: T7, FEV (Homo sapiens, UniProt Q99581 1-238)
T7 sequence: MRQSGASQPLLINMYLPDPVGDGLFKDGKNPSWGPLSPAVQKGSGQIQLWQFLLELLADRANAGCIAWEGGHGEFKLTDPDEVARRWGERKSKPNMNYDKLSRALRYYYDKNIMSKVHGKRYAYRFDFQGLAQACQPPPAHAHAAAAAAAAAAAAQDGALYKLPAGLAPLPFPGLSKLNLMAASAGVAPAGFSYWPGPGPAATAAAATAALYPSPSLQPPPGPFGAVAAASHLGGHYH
Procedure, shortened: as §1

Chain of ELF1 (P32519 whole entry): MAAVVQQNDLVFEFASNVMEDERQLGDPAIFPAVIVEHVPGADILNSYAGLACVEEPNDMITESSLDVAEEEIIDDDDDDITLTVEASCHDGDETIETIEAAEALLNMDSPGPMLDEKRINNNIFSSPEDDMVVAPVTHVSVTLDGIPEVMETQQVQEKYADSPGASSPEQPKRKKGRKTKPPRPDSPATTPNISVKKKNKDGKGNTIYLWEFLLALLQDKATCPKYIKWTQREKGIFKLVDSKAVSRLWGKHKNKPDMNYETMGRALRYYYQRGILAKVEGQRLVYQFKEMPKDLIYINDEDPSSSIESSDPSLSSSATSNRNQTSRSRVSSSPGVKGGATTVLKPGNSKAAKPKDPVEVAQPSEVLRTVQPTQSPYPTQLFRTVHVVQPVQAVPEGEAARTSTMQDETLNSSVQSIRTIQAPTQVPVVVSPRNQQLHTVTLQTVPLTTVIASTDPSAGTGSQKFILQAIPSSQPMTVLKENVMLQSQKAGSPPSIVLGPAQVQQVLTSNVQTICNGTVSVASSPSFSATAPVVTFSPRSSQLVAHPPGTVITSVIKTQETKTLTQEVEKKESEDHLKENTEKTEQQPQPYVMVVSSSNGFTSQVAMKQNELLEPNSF

Q: AAGCAG was tested. Which binding signal (FLI1) did it give?
A: Its binding signal is 1.1 fold enrichment (6-mer frequency, TF over GST control).

Q: And the binding signal (ELK1)?
A: The binding signal was 1.14 fold enrichment (6-mer frequency, TF over GST control).

Q: What about the binding signal (GABPA) of the same sequence?
A: The binding signal was 1.13 fold enrichment (6-mer frequency, TF over GST control).

Q: What about the binding signal (ERG) of the same sequence?
A: Its binding signal is 1.11 fold enrichment (6-mer frequency, TF over GST control).

Q: What about the binding signal (ELF1) of the same sequence?
A: Its binding signal is 1.12 fold enrichment (6-mer frequency, TF over GST control).

Q: What about the binding signal (EHF) of the same sequence?
A: The binding signal was 1.12 fold enrichment (6-mer frequency, TF over GST control).

Q: And the binding signal (SPI1)?
A: Its binding signal is 1.24 fold enrichment (6-mer frequency, TF over GST control).

Q: What about the binding signal (ELK3) of the same sequence?
A: The binding signal was 1.23 fold enrichment (6-mer frequency, TF over GST control).

Q: And the binding signal (FEV)?
A: Its binding signal is 1.09 fold enrichment (6-mer frequency, TF over GST control).
